According to PubChem BioAssay (NCI):
This is part of a sample that, as a whole, favours compounds with a hit. Of some 83,000 tested, about 20% had one in any assay.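 Plates (96-well) were seeded with cells, treated with compound at one concentration, and incubated for 48 hours before percent growth was determined.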 Activity calls are given as the source filed them. How the source made its calls: active means growth percent below 10; inactive means the rest.

Test system: EKVX NSCLC
Assay: NCI-60 one-dose screen, 48 h (100 = growth as untreated, 0 = no growth, -100 = all killed)
Conditions: 10 µM unless noted

Row | Structure (SMILES) | growth
1 | COc1cc(Cl)cc(-c2nn(C(=O)NS(=O)(=O)c3ccccc3)cc2-c2ccncc2)c1 | 61.2% (inactive)
2 | Cn1cc(-c2noc(-c3cn(C)c4ncccc34)n2)c2cc(Cl)ccc21 | 89.3% (inactive)
3 | CC(C)CSc1ncnc2nc[nH]c12 | 95.3% (inactive)
4 | Cc1cnc([C@]23CC[C@@H](C)[C@H](C)[C@H]2C2=CC[C@@H]4[C@@]5(C)Cc6c([nH]c7ccccc67)C(C)(C)[C@@H]5CC[C@@]4(C)[C@]2(C)CC3)o1 | 74% [100 µM] (inactive)
5 | CC1(C)CC[C@]2(C(=O)O)CC[C@]3(C)C(=CC[C@@H]4[C@@]5(C)C/C(=C/c6ccco6)C(=O)C(C)(C)[C@@H]5CC[C@]43C)[C@@H]2C1 | -19.6% [100 µM] (active)

Test system: SN12C renal
Assay: as above
Conditions: 10 µM unless noted

Row | Structure (SMILES) | growth
6 | O=C(Nc1cccc(F)c1)c1cc(=O)[nH]c2cc(Br)ccc12 | 60% (inactive)
7 | COC(=O)[C@]12CCC(C)(C)C[C@H]1C1=CC[C@@H]3[C@@]4(C)C/C(=C/c5cccnc5)C(=O)C(C)(C)[C@@H]4CC[C@@]3(C)[C@]1(C)CC2 | -51.4% [100 µM] (active)
8 | N#C/C(C(=O)c1ccccc1)=C1/C(=O)Nc2ccc(Br)cc21 | 91.8% (inactive)
9 | COc1ccc(-c2cc(-c3ccc(Cl)cc3)nc(NCCCCNc3ccnc4cc(Cl)ccc34)n2)cc1 | 77.1% (inactive)
10 | CCCSc1nc(N)nc2nc[nH]c12 | 98.3% (inactive)
11 | CCN(CC)c1ccc2cc(NC(=O)OCCNC(=O)CCNC(=O)[C@H](CC(C)C)NC(=O)C(C)(C)NC(=O)C(C)(C)NC(=O)[C@H](CC(C)C)NC(=O)CCNC(=O)C(C)(C)NC(=O)[C@H](CC(C)C)NC(=O)CCNC(=O)[C@@](C)(CC)NC(=O)[C@H](C)NC(=O)CCNC(=O)C(C)(C)NC(=O)[C@H](C)NC(=O)[C@@H]3CCCN3C(=O)[C@@](C)(CC)NC(=O)[C@H](Cc3ccccc3)NC(=O)C3CCCN3C(=O)C(C)(C)NC(=O)C3CCCN3C(=O)C(C)(C)NC(C)=O)c(=O)oc2c1 (stereo not given in full) | -74.6% (active)
12 | C=C(C)[C@@H]1CC[C@]2(C(=O)N3CCN(C)CC3)CC[C@]3(C)[C@H](CC[C@@H]4[C@@]5(C)C/C(=C/c6ccncc6)[C@H](O)C(C)(C)[C@@H]5CC[C@]43C)[C@@H]12 | -44.2% [100 µM] (active)
13 | CC[C@@](C)(NC(=O)[C@H](C)NC(=O)CCNC(=O)C(C)(C)NC(=O)[C@H](C)NC(=O)[C@@H]1CCCN1C(=O)[C@@](C)(CC)NC(=O)[C@H](Cc1ccccc1)NC(=O)C1CCCN1C(=O)C(C)(C)NC(=O)C1CCCN1C(=O)C(C)(C)NC(C)=O)C(=O)NCCC(=O)N[C@@H](CC(C)C)C(=O)NC(C)(C)C(=O)NCCC(=O)N[C@@H](CC(C)C)C(=O)NC(C)(C)C(=O)NC(C)(C)C(=O)N[C@@H](CC(C)C)C(=O)NCCC(=O)NCO (stereo not given in full) | -76.7% (active)
14 | C#C[C@]1(O)CC[C@H]2[C@@H]3CC=C4c5nc(Nc6ncccn6)sc5CC[C@]4(C)[C@H]3CC[C@@]21C | 82.8% (inactive)
15 | CC(C)(C)c1cc(C(=O)N2CCC(C(=O)NCCN)CC2)cc(C(C)(C)C)c1 | 89.5% (inactive)
16 | CCOC(=O)/C(C#N)=C(\C)CCc1ccccc1 | 118% (inactive)
17 | COc1ccc2c3ccnc(C(F)(F)F)c3n(CCCCN)c2c1 | 51.6% (inactive)
18 | O=C(O)c1cccc(CN2CCN(c3cc4c(cc3F)c(=O)c(C(=O)O)cn4C3CC3)CC2)c1O | 102% (inactive)
19 | CCN(CC)c1ccc2cc(C(Nc3ccc(Br)c(C(F)(F)F)c3)c3nnnn3C(C)(C)C)c(=O)oc2c1 (stereo not given) | 90.4% (inactive)
20 | O=C(NCCCNC(=O)OCc1ccc2c(Br)cc(Br)c(O)c2n1)OCc1ccc2c(Br)cc(Br)c(O)c2n1 | -77.4% (active)
21 | C[N+](C)(C)c1ncnc2[n-]cnc12 | 72.3% (inactive)
22 | O=S(=O)(c1ccc(N/N=C\c2ccccc2Cl)cc1)c1ccc(N/N=C/c2ccccc2Cl)cc1 | 87.2% (inactive)
23 | CCCOc1ccc(-c2nc(-c3ccc(N)cc3)cs2)cc1 | 95.2% (inactive)

Row | Structure (SMILES) | growth
24 | N#CCCc1c[nH]c2ccccc12 | 101% (inactive)
25 | C=CCCCCCCCCC(=O)OC(C)C | 105% (inactive)
26 | COc1cc2c(cc1OCCCCCOc1ccc(-n3c(C)nc4ccccc4c3=O)cc1)N=C[C@@H]1CCCN1C2=O | 12.7% (inactive)
27 | Cc1cccc(/C=C2\N=C(c3ccccc3)N(c3ccc(S(N)(=O)=O)cc3)C2=O)c1 | 91.8% (inactive)
28 | Clc1ccc(/C=N/Nc2nc3ccccc3s2)c(Cl)c1 | 95.3% (inactive)
29 | CCOC(=O)COc1c(C)cc(SSc2cc(C)c(OCC(=O)OCC)c(C)c2)cc1C | 102% (inactive)
30 | CCOC(=O)c1c[nH]n2c(=S)ncnc12 | 99.4% (inactive)
31 | CC1(C)CC[C@]2(C(N)=O)CC[C@]3(C)C(=CC[C@@H]4[C@@]5(C)C/C(=C/c6cccnc6)C(=O)C(C)(C)[C@@H]5CC[C@]43C)[C@@H]2C1 | -58.8% [100 µM] (active)
32 | O=[N+]([O-])c1cc(CCl)ccc1OCCBr | 99.7% (inactive)
33 | O=C1COCCN1c1ccc(Nc2nc(Cl)nc(N3CCOCC3)n2)cc1 | 102% (inactive)
34 | O=C(OCc1ccc2c(Cl)cc(Cl)c(O)c2n1)N1CCNCC1 | 32% (inactive)
35 | Cc1ccc(S(=O)(=O)NCCCNc2nccc(-c3c(-c4cccc(F)c4)nc4occn34)n2)cc1 | 70.1% (inactive)
36 | COc1cc(Cl)cc(-c2nn(C(=O)NS(=O)(=O)c3ccccc3)cc2-c2ccncc2)c1 | 94.5% (inactive)
37 | Cn1cc(-c2noc(-c3cn(C)c4ncccc34)n2)c2cc(Cl)ccc21 | 92.1% (inactive)
38 | CC(C)CSc1ncnc2nc[nH]c12 | 94.7% (inactive)
39 | Cc1cnc([C@]23CC[C@@H](C)[C@H](C)[C@H]2C2=CC[C@@H]4[C@@]5(C)Cc6c([nH]c7ccccc67)C(C)(C)[C@@H]5CC[C@@]4(C)[C@]2(C)CC3)o1 | 36.7% [100 µM] (inactive)
40 | CC1(C)CC[C@]2(C(=O)O)CC[C@]3(C)C(=CC[C@@H]4[C@@]5(C)C/C(=C/c6ccco6)C(=O)C(C)(C)[C@@H]5CC[C@]43C)[C@@H]2C1 | -52.3% [100 µM] (active)
